From PubChem BioAssay (NCATS)
Results filed as inconclusive are left out. Unmarked numbers belong to inactive results. Activity calls are given as the source filed them. Calls follow the shape of the dose curve; as a rule, active = well fitted cell-killing curve with a large enough effect; inconclusive = small, poorly fitted or top-dose-only effect, or effect the other way; inactive = flat fitted curve, though single readings scatter. Where a SMILES comes first, the peptide text is derived from it. [ ]: non-standard residue; d: D form. ξ: configuration not given here. ξPhe(βξ-Me) = CC(c1ccccc1)C(N)C(=O)O; GABA = NCCCC(=O)O
% is scaled to controls: 0 for no effect and ±100 for the full control effect.

These molecules were tested on OV90 (assay: Primary qHTS to identify gynecologic anti-cancer compounds using libraries of approved drugs and bioactive compounds (AID 1345084; also: nearly all actives have a fitted effect of over 55% in size)). Conditions: Gynecologic cancer cell panel viability, ATPlite luminescence, 48 h; series mostly up to 57.5 µM; activity change, negative = cytotoxicity: at the top concentration.
In short: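 48 h compound exposure at 37 C, 5% CO2; five-point qHTS. ATPlite luminescence readout of cell ATP.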
`CC(C)CC1NC(=O)C(C(C)c2ccccc2)NC(=O)C(C(C)C)NC(=O)C(C)NC(=O)CCCNC(=O)C(Cc2c[nH]c3ccccc23)NC(=O)C(C)NC1=O` (stereo not drawn) (cyclo([GABA]AV[ξPhe(βξ-Me)]LAW); configuration not given here) was tested, and the “activity change, negative = cytotoxicity” value was -1.5% [at 25.3 µM]. In the case of `C=C1CCC2C(C)(C)C(O)CCC2(C)C1CCC(C)CCOC(=O)CCC(=O)O` (configuration not stated), the “activity change, negative = cytotoxicity” value is reported as -1.4% [at 25.3 µM]. `COc1cc(C)c(C(=O)O[C@H]2[C@@H](O)[C@H](n3ccc(=O)[nH]c3=O)O[C@@H]2CO)c(OC)c1` was tested, and the “activity change, negative = cytotoxicity” value was 2.8% [at 25.3 µM]. Work on `COC(=O)C1=COC(O[C@@H]2O[C@H](CO)[C@@H](O)[C@H](O)[C@H]2O)/C(=C\COC(=O)c2ccc(OC3OC(CO)C(O)C(O)C3O)c(OC)c2)C1CC(=O)OCCc1ccc(O)cc1` (some centres not stated) yielded an activity change, negative = cytotoxicity of 1.39% [at 11.6 µM]. With `COc1cc(CC(COC2OC(CO)C(O)C(O)C2O)c2cc(/C=C/CO)cc(OC)c2O)ccc1O` (configuration not stated) the “activity change, negative = cytotoxicity” value was 18.1% [at 25.3 µM]. Work on `CC1(C)C[C@H]2C3=CCC4[C@@]5(C)CC[C@H](O[C@H]6O[C@H](C(=O)O)[C@@H](O)[C@H](O)[C@H]6O[C@H]6O[C@H](CO)[C@@H](O)[C@H](O)[C@H]6O[C@@H]6O[C@H](CO)[C@@H](O)[C@H](O)[C@H]6O)[C@](C)(CO)C5CC[C@@]4(C)[C@]3(C)CC[C@@]2(C)[C@H](O[C@@H]2OC[C@H](O)[C@H](OC3O[C@H](CO)[C@@H](O)[C@H](O)[C@H]3O)[C@H]2O)[C@@H]1O` (some centres not stated) yielded an activity change, negative = cytotoxicity of -1.3% [at 6.55 µM]. With `O=C1N(CC2CCCCN2)CCN1c1ccccc1` (configuration not stated) the “activity change, negative = cytotoxicity” value was 9.43%. With `CCCOc1ccn2c(C(C)=O)cc(-c3ccccc3S(C)(=O)=O)c2c1` the “activity change, negative = cytotoxicity” value was 6.44%. For `COc1cc(/C=C/C(=O)O[C@H]2[C@H](O)[C@@H](CO)O[C@@]2(CO)O[C@H]2O[C@H](COC(=O)c3ccc(O)cc3)[C@@H](O)[C@H](O)[C@H]2O)cc(OC)c1OC`, the “activity change, negative = cytotoxicity” value was 8.49% [at 25.3 µM]. `OC[C@H]1O[C@@H](n2cnc3c2NC=NC[C@H]3O)C[C@@H]1O` was tested, and the “activity change, negative = cytotoxicity” value was -5.46%. `CNc1nc(Nc2cnn([C@H]3CCN(C4COC4)C[C@@H]3F)c2Cl)ncc1C(F)(F)F` was tested, and the “activity change, negative = cytotoxicity” value was -17.4%. With `CCCCS(=O)(=O)Nc1ncnc(OCCOc2ncc(Br)cn2)c1-c1ccc(Br)cc1` the “activity change, negative = cytotoxicity” value was 1.85%. With `CC/C=C/CC1=C(CCCCCCCC(=O)O)CCC1=O` the “activity change, negative = cytotoxicity” value was 5.77%. For `C[C@@H]1O[C@@H](OC[C@H]2O[C@@H](OCCc3ccccc3)[C@H](O)[C@@H](O)[C@@H]2O)[C@H](O)[C@H](O)[C@H]1O`, the “activity change, negative = cytotoxicity” value was -0.574% [at 25.3 µM]. For `C=C[C@](C)(CC/C=C(\C)C(=O)O)O[C@@H]1OC[C@H](O)[C@H](O)[C@H]1O`, the “activity change, negative = cytotoxicity” value was 3.98% [at 38.5 µM]. For `FC(F)(F)c1cc(C(F)(F)F)c2ccc3nc(-c4nnco4)cn3c2n1`, the “activity change, negative = cytotoxicity” value was -0.114%. In the case of `C[C@@H]1O[C@@H](OC[C@H]2O[C@@H](OCC3CCC4CC3C4(C)C)[C@H](O)[C@@H](O)[C@@H]2O)[C@H](O)[C@H](O)[C@H]1O` (some centres not stated), the “activity change, negative = cytotoxicity” value is reported as 1.1% [at 25.3 µM]. `O=C1[C@H](O[C@@H]2O[C@H](CO)[C@@H](O)[C@H](O)[C@H]2O)Oc2ccccc2N1O` was tested, and the “activity change, negative = cytotoxicity” value was 0.0163% [at 38.5 µM]. `C[C@@H]1O[C@@H](O[C@H]2[C@H](OC(=O)[C@]34CCC(C)(C)C[C@H]3C3=CCC5[C@@]6(C)C[C@H](O)[C@H](O[C@@H]7O[C@H](CO[C@@H]8OC[C@H](O)[C@H](O)[C@H]8O)[C@@H](O)[C@H](O)[C@H]7O)C(C)(C)C6CC[C@@]5(C)[C@]3(C)C[C@H]4O)OC[C@@H](O)[C@@H]2O)[C@H](O)[C@H](O[C@@H]2OC[C@](O)(CO)[C@H]2O)[C@H]1O[C@@H]1OC[C@H](O)[C@H](O[C@@H]2OC[C@@H](O)[C@H](O)[C@H]2O)[C@H]1O` (some centres not stated) showed an activity change, negative = cytotoxicity of -1.75% [at 6.55 µM]. With `COC(=O)C1C(c2ccc(O)cc2)C(C(=O)OC)C1c1ccc(O)cc1` (configuration not stated) the “activity change, negative = cytotoxicity” value was 5.11% [at 38.5 µM]. `CCN[C@@H]1C[C@H](N)[C@@H](O[C@H]2OC(CN)=CC[C@H]2N)[C@H](O)[C@H]1O[C@H]1OC[C@](C)(O)[C@H](NC)[C@H]1O` was tested, and the Potency was “inactive”. With `CCOC(=O)[C@H]1O[C@@H]1C(=O)N[C@@H](CC(C)C)C(=O)NCCC(C)C` the “activity change, negative = cytotoxicity” value was -16.8%. In the case of `CC(=O)N1c2ccccc2C2(O)CC3C(=O)NC(CC(C)C)C(=O)N3C12` (configuration not stated), the “activity change, negative = cytotoxicity” value is reported as -14.8% [at 38.5 µM]. For `CC(C)=CCC/C(C)=C/CC/C(C)=C/CC[C@]1(C)CCc2cc(O)cc(C)c2O1`, the “activity change, negative = cytotoxicity” value was -0.58% [at 25.3 µM]. `O=C(c1ccc(NS(=O)(=O)c2cccc3cccnc23)cc1)N1CCN(CC2CC2)CC1` was tested, and the “activity change, negative = cytotoxicity” value was 2.89%. With `COc1cc(N2CCC(O)CC2)ccc1Nc1cc(Nc2ccccc2S(=O)(=O)C(C)C)c2cc[nH]c2n1` the “activity change, negative = cytotoxicity” value was 4.44% [at 38.5 µM]. With `C[C@@H]1O[C@@H](O[C@H]2[C@H](OC(=O)[C@]34CCC(C)(C)C[C@H]3C3=CCC5[C@@]6(C)C[C@H](O)[C@H](O[C@@H]7O[C@H](CO)[C@@H](O[C@@H]8O[C@H](CO)[C@@H](O)[C@H](O)[C@H]8O)[C@H](O)[C@H]7O)[C@@](C)(CO)C6[C@H](O)C[C@@]5(C)[C@]3(C)C[C@H]4O)OC[C@H](O)[C@@H]2O)[C@H](O)[C@H](O)[C@H]1O[C@@H]1OC[C@@H](O)[C@H](O[C@@H]2OC[C@](O)(CO)[C@H]2O)[C@H]1O` (some centres not stated) the activity change, negative = cytotoxicity was 4.05% [at 6.55 µM].
